In the library only some 8.7% were active in any assay of this set; here they are far more common.
Sfp PPTase inh: inhibitors of Bacillus subtilis Sfp phosphopantetheinyl transferase; 310,000 compounds, 3.5% hits; Q9F4F7; Biochemical Sfp PPTase activity, qHTS; Potency, µM, inactives show largest response in the series, negative = inhibition, most hits filed as inhibitors;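 further: the enzyme is Sfp with the accession as filed and its product quenches rhodamine fluorescence; 0% = enzyme reaction without inhibitor and -100% = no enzyme wells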
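Sfp 15 nM + cpd, 15 min RT; start w/ rhodamine-CoA 5 uM, BHQ-2-YbbR 12.5 uM (final); 50 mM Hepes pH 7.6, 10 mM MgCl2, 0.01% NP-40, 0.01% BSA; read 525/598 nm at 0 and 30 min.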
G9a inh: inhibitors of human histone lysine methyltransferase G9a; Q96KQ7; G9a H3K9 monomethylation, AlphaScreen, 2 h; Potency, µM (titrated, usually from 102 µM), for inactives: at the top dose activity, negative = inhibition, most hits filed as inhibitors; 350,000 compounds, 8.8% hits; AID 504332; further: on the % scale 0 is the no-effect control and ±100 the full control effect; nearly all actives have a fitted effect of over 75% in size
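Quantitative HTS format: methyltransferase activity on a biotin-tagged H3K9 peptide is measured by AlphaScreen, using a rabbit anti-monomethyl-H3K9 antibody with streptavidin donor and anti-IgG acceptor beads. Final levels are 20 nM enzyme, 500 nM peptide, 20 uM SAM; 2 h RT.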
12-LOX inh: blocks human arachidonate 12S-lipoxygenase; Potency, µM (top dose mostly 108 µM), for the others: top-dose activity change, negative = inhibition, hits mostly inhibitors; P18054; 580,000 compounds, 1.1% hits; AID 1671190; purified 12hLO, xylenol orange hydroperoxide absorbance; further: on the % scale 0 is the no-effect control and ±100 the full control effect
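Hydroperoxide product was detected by ferrous iron/xylenol orange as the 573 to 405 nm absorbance ratio. Arachidonic acid at 40 uM (final) was turned over for 30 min at room temperature by 150 nM human 12hLO, pH 7.0 Hepes buffer, after 15 min compound preincubation.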
HP1b binding inh: HP1-beta chromodomain-methylated histone interaction inhibition; 390,000 compounds, 0.56% hits; AlphaScreen HP1-beta / biotin-H3K9me3 peptide binding; Potency, µM (doses to about 114 µM), for inactives: at the top dose activity change, negative = inhibition, most hits filed as inhibitors; further: nearly all actives have a fitted effect of over 70% in size
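Compound inhibition of the preformed complex between 50 nM HP1-beta and 50 nM biotinylated H3K9me3 peptide was read by AlphaScreen. Buffer was PBS pH 7.4 with 0.01% Tween-20. Incubations ran 30 min at room temperature, with 10 ug/mL donor/acceptor beads.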
JMJD2A Tudor: JMJD2A Tudor domain (human) inhibition; O75164; AlphaScreen JMJD2A-Tudor / H3K4me3 peptide binding; Potency, µM (doses to about 114 µM), inactives show at the top dose activity change, negative = inhibition, usual class: inhibitors; 390,000 compounds, 4.4% hits; AID 504339; further: on the % scale 0 is the no-effect control and ±100 the full control effect; nearly all actives have a fitted effect of over 50% in size
Target sequence (O75164 whole entry, looked up, the tested form may be a part): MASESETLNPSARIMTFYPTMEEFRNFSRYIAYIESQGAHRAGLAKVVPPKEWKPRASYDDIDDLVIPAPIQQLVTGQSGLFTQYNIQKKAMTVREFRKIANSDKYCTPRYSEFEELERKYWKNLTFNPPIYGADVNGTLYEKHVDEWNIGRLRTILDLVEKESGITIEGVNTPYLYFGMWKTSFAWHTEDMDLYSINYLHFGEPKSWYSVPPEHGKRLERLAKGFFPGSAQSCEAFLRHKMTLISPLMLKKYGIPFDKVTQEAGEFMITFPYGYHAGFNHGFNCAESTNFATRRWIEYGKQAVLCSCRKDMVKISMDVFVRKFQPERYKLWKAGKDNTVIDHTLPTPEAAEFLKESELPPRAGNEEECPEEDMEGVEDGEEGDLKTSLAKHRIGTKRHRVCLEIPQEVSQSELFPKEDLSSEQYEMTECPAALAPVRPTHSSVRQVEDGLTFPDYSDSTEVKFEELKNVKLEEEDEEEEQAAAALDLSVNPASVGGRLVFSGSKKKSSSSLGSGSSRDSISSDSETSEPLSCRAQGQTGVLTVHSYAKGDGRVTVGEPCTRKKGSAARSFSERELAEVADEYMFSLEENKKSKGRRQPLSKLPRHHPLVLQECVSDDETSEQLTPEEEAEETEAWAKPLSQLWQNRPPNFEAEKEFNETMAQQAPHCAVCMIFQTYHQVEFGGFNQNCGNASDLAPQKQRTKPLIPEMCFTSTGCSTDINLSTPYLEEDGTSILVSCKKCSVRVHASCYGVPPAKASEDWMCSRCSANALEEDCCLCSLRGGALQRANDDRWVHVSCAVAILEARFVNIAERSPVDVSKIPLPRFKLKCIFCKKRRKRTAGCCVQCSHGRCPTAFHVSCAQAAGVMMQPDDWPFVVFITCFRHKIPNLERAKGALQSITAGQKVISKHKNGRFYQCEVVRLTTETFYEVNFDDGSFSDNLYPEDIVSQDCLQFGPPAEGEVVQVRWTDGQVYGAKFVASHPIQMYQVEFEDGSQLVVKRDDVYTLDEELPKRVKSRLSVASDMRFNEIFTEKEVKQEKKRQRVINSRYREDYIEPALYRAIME
BAZ2B block: BAZ2B (human) inhibition | AlphaScreen BAZ2B-H3K14Ac peptide displacement | Potency, µM (titrated, usually from 114 µM), inactives show at the top dose activity change, negative = inhibition, actives largely listed as inhibitors | 360,000 compounds, 4.4% hits; further: on the % scale 0 is the no-effect control and ±100 the full control effect; nearly all actives have a fitted effect of over 60% in size
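AlphaScreen displacement: compounds (up to 110uM) incubated 30 min at room temperature with a preformed 50 nM BAZ2B/50 nM biotinylated H3K14Ac peptide complex in PBS pH 7.4 with Tween-20. Donor and acceptor beads at 10 ug/mL final added, 20 min light-protected before reading.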
Numbers without * were called inactive; [ ] = another dose, or the depositor's remark. The call rests on the fitted dose curve; in most records, active means well fitted curve in the direction sought with a large enough effect; inconclusive means small, poorly fitted or top-dose-only effect, or another doubt; inactive means no such curve, though single readings can be large; an effect the other way counts as inactive or inconclusive. Potency means the concentration at half of the fitted maximal effect.

How did COCC(C)NS(=O)(=O)c1ccc(C)cc1C (stereo unspecified) do in these assays?
12-LOX inh: 9.4%

How did CC(C)CC(CNc1ccc2nnnn2n1)N1CCCC1 (stereo unspecified) do in these assays?
12-LOX inh: -12.5%

Results for CC(=O)Nc1ccc(C(=O)Nc2nc(-c3cccnc3)cs2)cc1 ?
Sfp PPTase inh: inconclusive; G9a inh: 3.98µM*; 12-LOX inh: -25.1%; HP1b binding inh: 28.9%; JMJD2A Tudor: -18.0%; BAZ2B block: -27.7%

What do the screens show for `CC(=O)N1CCN(c2ccc(NC(=O)c3ccc(C(C)(C)C)cc3)cc2)CC1`?
Sfp PPTase inh: -17.1%; G9a inh: 11.2µM*; 12-LOX inh: 0.3%; HP1b binding inh: 1.8%; JMJD2A Tudor: -28.0%; BAZ2B block: -8.3%

How did Cc1cc2oc(=O)cc(CN3CCC(C)CC3)c2cc1O do in these assays?
12-LOX inh: -9.5%

What do the screens show for `CCn1c2ccccc2c2cc(CN3CCN(Cc4ccc(OC)c(OC)c4)CC3)ccc21`?
G9a inh: inconclusive; 12-LOX inh: inconclusive; HP1b binding inh: inconclusive; JMJD2A Tudor: 4.47µM*; BAZ2B block: 44.7µM*

How did COc1ccc(NC(=O)CC(C)CC(=O)NCc2ccccc2)c(OC)c1 (stereo unspecified) do in these assays?
Sfp PPTase inh: 11.7%; G9a inh: 20.1%; 12-LOX inh: 0.0%; HP1b binding inh: 29.4%; JMJD2A Tudor: -12.5%; BAZ2B block: 0.6%

Results for CN(CC(=O)Nc1ccc(F)c(F)c1F)C(=O)CCc1nc2sc3c(c2c(=O)[nH]1)CCCC3 ?
G9a inh: 50.1µM*; 12-LOX inh: 17.8µM*; HP1b binding inh: -6.7%; JMJD2A Tudor: -35.7%; BAZ2B block: 50.1µM*

How did CC(=O)Nc1ccc2nc(NC(=O)c3cccs3)sc2c1 do in these assays?
Sfp PPTase inh: -6.2%; G9a inh: 44.7µM*; 12-LOX inh: -3.2%; HP1b binding inh: 35.0%; JMJD2A Tudor: -9.5%; BAZ2B block: -26.0%

How did Cc1nn(C)c(C)c1CS(=O)(=O)c1ccccc1 do in these assays?
Sfp PPTase inh: -2.9%; G9a inh: 50.1µM*; 12-LOX inh: 6.0%; HP1b binding inh: 35.2%; JMJD2A Tudor: -11.0%; BAZ2B block: -5.7%

Results for Cc1ccccc1-n1c(SCc2c(C)noc2C)nnc1-c1cccnc1 ?
Sfp PPTase inh: inconclusive; G9a inh: 39.8µM*; 12-LOX inh: 436.5%; HP1b binding inh: 60.2%; JMJD2A Tudor: -1.4%; BAZ2B block: 3.4%

What do the screens show for `CC(C)c1ccc(/C=C2\SC(=S)N(CCC(=O)N3CCCCC3CCO)C2=O)cc1` (stereo unspecified)?
Sfp PPTase inh: -17.8%; G9a inh: 44.7µM*; 12-LOX inh: -8.9%; HP1b binding inh: -38.2%[57 µM]; JMJD2A Tudor: 12.6µM*; BAZ2B block: inconclusive

Results for CC(=O)Nc1cccc(C(C)NC(=O)NOCc2ccccc2)c1 (stereo unspecified) ?
12-LOX inh: 8.7%

Results for S=C(Nc1ccc(Oc2ccccc2)cc1)NC1CCCCCC1 ?
Sfp PPTase inh: -7.2%; G9a inh: 44.7µM*; 12-LOX inh: 28.2µM*; HP1b binding inh: -10.4%; JMJD2A Tudor: -11.9%; BAZ2B block: -1.3%

How did CCOC(=O)c1[nH]c(=S)[nH]c1C do in these assays?
12-LOX inh: -19.2%; HP1b binding inh: 5.2%[57 µM]; JMJD2A Tudor: 5.01µM*

How did c1ccc(NC(c2ccccc2)c2ccncc2)cc1 (stereo unspecified) do in these assays?
Sfp PPTase inh: 5.2%; G9a inh: 31.6µM*; 12-LOX inh: inconclusive; HP1b binding inh: 57.4%; JMJD2A Tudor: -9.8%; BAZ2B block: -0.5%

What do the screens show for `CCC(C)(C)NCc1cc(=O)oc2c(C)c(O)ccc12`?
12-LOX inh: 5.5%

Results for CCOc1ccc(NC(=O)COc2ccc(-c3nnc4n3CCCC4)cc2)cc1 ?
12-LOX inh: -1.0%

What do the screens show for `Cc1sc(N)nc1-c1cccs1`?
Sfp PPTase inh: 3.8%; G9a inh: inconclusive; 12-LOX inh: 0.0%; HP1b binding inh: -9.8%; JMJD2A Tudor: -20.6%[57.1 µM]; BAZ2B block: -10.6%

How did CCc1ccc2[nH]c(=O)c(CN(Cc3ccccc3)Cc3nnnn3C(C)(C)C)cc2c1 do in these assays?
HP1b binding inh: 1.5%[57 µM]; JMJD2A Tudor: -26.9%[57.1 µM]

Results for Cc1ccc(-c2nc3ccc(C(=O)N4CCC(CC(=O)NCCN5CCOCC5)CC4)cc3o2)cc1 ?
12-LOX inh: -1.7%

What do the screens show for `O=C(CSc1nnc(CNC(=O)c2ccccc2)o1)c1ccccc1`?
Sfp PPTase inh: 10.9%; G9a inh: 18.3%; 12-LOX inh: 0.1%; HP1b binding inh: 15.8%; JMJD2A Tudor: -4.9%; BAZ2B block: -2.5%

Results for Cc1ccc(C2=NS(=O)(=O)N(C)C(C(=O)NCc3cccs3)=C2)cc1 ?
Sfp PPTase inh: 4.0%; G9a inh: 7.5%; 12-LOX inh: 26.6%; HP1b binding inh: 3.8%; JMJD2A Tudor: -28.9%; BAZ2B block: -38.2%

How did CS(=O)(=O)N1C[C@@H](COc2cccnc2)[C@H](c2ccccn2)C1 do in these assays?
12-LOX inh: -8.1%

What do the screens show for `CCCNc1ccc2nnc(CC)n2n1`?
12-LOX inh: 49.1%

Results for Cc1nnc(SCc2cc([N+](=O)[O-])cc3c2OCOC3)n(N)c1=O ?
Sfp PPTase inh: 10.7%; G9a inh: 1.8%; 12-LOX inh: 3.4%; HP1b binding inh: 40.9%; JMJD2A Tudor: -9.0%; BAZ2B block: -2.8%

How did Cc1ccc(S(=O)(=O)N2CCCCC2)cc1NC(=O)CCc1nc2ccccc2c(=O)[nH]1 do in these assays?
G9a inh: 3.16µM*; 12-LOX inh: 23.1%; HP1b binding inh: 16.8%; JMJD2A Tudor: -20.0%; BAZ2B block: -31.3%

How did O=C(O)c1ccc(NCCc2ccc(Cl)cc2)c([N+](=O)[O-])c1 do in these assays?
Sfp PPTase inh: 7.0%; G9a inh: 79.4µM*; 12-LOX inh: -21.4%; HP1b binding inh: 2.7%; JMJD2A Tudor: -34.0%; BAZ2B block: inconclusive

Results for O=C(Nc1ccc(N2CCOCC2)c(C(=O)O)c1)c1ccco1 ?
Sfp PPTase inh: 12.1%; G9a inh: 56.2µM*; BAZ2B block: -0.9%

Source: PubChem
